Growth data for 17 compounds are collected here from PubChem BioAssay (NCI).

Test in all cases: NCI-60 one-dose screen, 48 h (100 = growth as untreated, 0 = no growth, -100 = all killed)
Holding throughout (settings): 10 µM unless noted

For test [1], the system named is T-47D breast.
For test [2], the system named is BT-549 breast.
Test [3] relates to MDA-MB-435 melanoma.
Test [4] relates to SW-620 colon.
Test [5] deals with MCF7 breast.
Test [6] has as its system HCT-116 colon.
Test [7] relates to HCC-2998 colon.
The subject of test [8] is KM12 colon.

The panel holds about 83,000 compounds, 20% with a hit somewhere; the sample as a whole holds those more often.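 Percent growth is the endpoint: 0 to 100 indicates growth inhibition (40 means 60% inhibition), 0 means no net growth, and negative values indicate cell death.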 Values without a mark were called inactive. Calls of active or inactive are those of the source. Rule for the calls: active = growth percent below 10; inactive = the rest.

Turning to `N#CC(I)CS(=O)(=O)c1ccccc1` (stereo unspecified), the growth was 44.6% in test [1]; 97% in test [2]; 109% in test [3]; 26.3% in test [4]; 91.5% in test [5]; -10.5% (active) in test [6]. Besides, the growth was 107% in test [7] and 96.1% in test [8].
With `O=C(c1ccccc1)C(Br)[N+](=O)[O-]` (stereo unspecified), the growth was 65.3% in test [1]; 92.6% in test [2]; 96% in test [3]; 38.8% in test [4]; 58.8% in test [5]; 63% in test [6]. The growth is 111% in test [7] and 100% in test [8].
`Cc1onc(-c2ccccc2)c1C(=O)N/N=C/c1cc(Cl)cc(Cl)c1O`: the growth is 42% in test [1]; 33.8% in test [2]; 45.2% in test [3]; 35.3% in test [4]; 18.8% in test [5]; 21% in test [6]. The growth is 17.1% in test [7] and 30.6% in test [8].
Consider `COc1ccc(NC(=O)/C(=C/N2C(=O)/C(=C/c3ccc(OC)c(OC)c3)NC2=S)C(C)=O)cc1`, for which the growth in test [1] was 19.1%; in test [2], 55.2%; in test [3], 72.2%; in test [4], 83.6%; in test [5] it was 40.9%; in test [6], 73.7%. Further, the growth in test [7] is 88.7%; in test [8] it was 95.1%.
As to `CCOC(=O)c1cc(CC)sc1NC(=O)CC(C)=O`, the growth in test [1] was 34.8%; in test [2], 27.3%; in test [3] it was 68.8%; in test [4], 49.7%; in test [5] it was 15.9%; in test [6], 26.5%. For the same compound, the results for the growth in test [7] and in test [8] were 69.4% and 47.1%, respectively.
For `COC1CC(C)C(OC)c2cc(O)cc(c2O)NC(=O)/C(C)=C/C=C\C(C)C(OC(N)=O)/C(C)=C\C(C)C1OC` (stereo unspecified), the growth was 1.33% (active) in test [1]; -44.8% (active) in test [2]; 12.7% in test [3]; 2.74% (active) in test [4]; 20.8% in test [5]; -92.8% (active) in test [6]. Also, the growth in test [7] is -11.6% (active); in test [8], -46.4% (active).
Regarding `Nc1ccc(Oc2ccccc2)c(Cl)c1`, the growth in test [1] is 86.6%; in test [2], 97.6%; in test [3] it was 93.6%; in test [4] it was 107%; in test [5] it was 95.6%; in test [6], 79.3%. The figures for the growth in test [7] and in test [8] were 113% and 104%, respectively.
Turning to `CC1(O)CCCCCC1`, the growth in test [1] was 97%; in test [2] it was 96.1%; in test [3], 103%; in test [4], 100%; in test [5], 96.8%; in test [6], 99.4%. Also, the growth in test [7] is 98.8%; in test [8], 106%.
With `O=[N+]([O-])c1ccc(C(Br)c2ccc([N+](=O)[O-])cc2)cc1`, the growth in test [1] is 83.8%; in test [2], 77.3%; in test [3], 64.8%; in test [4] it was 11.1%; in test [5], 70.8%; in test [6], 21.3%. Moreover, the growth in test [7] is 90.4%; in test [8], 60.3%.
In the case of `c1ccc2sc(SSN3CC4CCC(CC4)C3)nc2c1`, the growth is 96.5% in test [1]; 126% in test [2]; 108% in test [3]; 110% in test [4]; 107% in test [5]; 103% in test [6]. Also, the growth in test [7] is 123%; in test [8] it was 145%.
For `CCCCCCCCc1cc(Cl)c(O)c(Cl)c1`, the growth was 101% in test [1]; 116% in test [2]; 102% in test [3]; 117% in test [4]; 118% in test [5]; 103% in test [6]. Further, the growth in test [7] was 112%; in test [8] it was 101%.
Take `NC(=S)N/N=C\c1nccc2c(C(F)(F)F)cccc12`: the growth in test [1] was 13.9%; in test [2], 7.77% (active); in test [3], 32.6%; in test [4], 29.8%; in test [5], 10.5%; in test [6], 9.27% (active). The growth was 26.6% in test [7] and 16% in test [8].
On to `CCNc1nnnn1CC`, for which the growth was 106% in test [1]; 110% in test [2]; 107% in test [3]; 104% in test [4]; 95.7% in test [5]; 102% in test [6]. In addition, the growth in test [7] and in test [8] was 110% each time.
In the case of `O=C(/C=C/c1ccccc1)c1ccccc1O`, the growth in test [1] is 62.6%; in test [2], 70.5%; in test [3], 80.6%; in test [4] it was 75.1%; in test [5] it was 26.7%; in test [6], 62.9%. In addition, the growth was 96.3% in test [7] and 28.2% in test [8].
Take `CCOc1ccc(C(CN2CCOCC2)C(C)=O)cc1OC` (stereo unspecified): the growth in test [1] was 33.2%; in test [2], 91.2%; in test [3], 97.6%; in test [4], 60%; in test [5], 13.4%; in test [6], 97.3%. The growth was 115% in test [7] and 93.3% in test [8].
On to `O=C1C=CC(=O)c2c(O)c(CO)c(CO)c(O)c21`, for which the growth in test [1] is 96.3%; in test [2] it was 97%; in test [3], 83.5%; in test [4], 109%; in test [5] it was 96.9%; in test [6], 74.7%. The growth in test [7] is 108%; in test [8] it was 115%.
`CCC1CCCCN1C(=S)N/N=C(\C)c1ccccn1` (stereo unspecified): the growth was 4.58% (active) in test [1]; 30.8% in test [2]; 3.24% (active) in test [3]; 9.32% (active) in test [4]; 13% in test [5]; 5.51% (active) in test [6]. The figures for the growth in test [7] and in test [8] were 17.9% and 4.56% (active), respectively.
